The values that follow come from PubChem BioAssay (EPA / NIEHS).

In general, AC50 refers to the midpoint of the concentration-response curve, whichever way the signal moves.

Results filed as inconclusive are left out. The source made the active and inactive calls. The calls were made as follows: active = hit-call score of the fitted dose curve at least 0.9, where 1 is the maximum; inconclusive = response in the unintended direction; inactive = score below 0.9.

The target of experiment [1] is guinea pig Opioid, Kappa 1 Receptor (OpiateK), OPRK1 (gene 100135587) (UniProt P41144). Kind of experiment: NVS_GPCR_gOpiateK: NovaScreen (NVS) G Protein-Coupled Receptor Assay for guinea pig Opioid, Kappa 1 Receptor (OpiateK) (AID 2283252).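 Also: active means reduced radioligand binding relative to DMSO.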 The essentials: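 Radioligand binding to kappa opioid receptor in guinea pig cerebellar membranes, read by filtration and scintillation at 2 h. Compounds first tested in duplicate at 25 uM, then actives in concentration series; signal loss fitted against DMSO.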

The target in experiment [2] is human Adenosine A1 Receptor (AdoRA1), ADORA1 (gene 134) (UniProt P30542). Kind of experiment: NVS_GPCR_hAdoRA1: NovaScreen (NVS) G Protein-Coupled Receptor Assay for human Adenosine A1 Receptor (AdoRA1) (AID 2283254). An outline of the steps: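 Each chemical is first tested twice at 25 uM, actives later in dilution series, against a radioligand bound to human cortex membranes; after 1 h, filter-retained counts are compared with DMSO controls, lower signal indicating displacement.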

In experiment [3] the target is human Adrenergic, Alpha 2A Receptor (Adra2A), ADRA2A (gene 150) (UniProt P08913). The experiment in a line: NVS_GPCR_hAdra2A: NovaScreen (NVS) G Protein-Coupled Receptor Assay for human Adrenergic, Alpha 2A Receptor (Adra2A) (AID 2283257). An outline of the steps: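 Displacement of a specific radioligand from HT29 membrane protein was counted by filter scintillation after 1 h. Compounds were screened in duplicate at 25 uM, and actives were retested in concentration series. Fitting was positive-direction against DMSO.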

For experiment [4], the target named is guinea pig Leukotriene D4 Receptor (LTD4), CYSLTR1 (gene 100135514) (UniProt Q2NNR5). Kind of experiment: NVS_GPCR_gLTD4: NovaScreen (NVS) G Protein-Coupled Receptor Assay for guinea pig Leukotriene D4 Receptor (LTD4) (AID 2283248). An outline of the steps:
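Guinea pig lung membrane preparation; bound radioligand measured by filter scintillation after 1 h, loss of signal versus DMSO marking displacement. Compounds tested at 25 uM in duplicate, hits retested to max 50 uM.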

In experiment [5] the test system is guinea pig Leukotriene B4 Receptor (LTB4), gene 100379538. The experiment in a line: NVS_GPCR_gLTB4: NovaScreen (NVS) G Protein-Coupled Receptor Assay for guinea pig Leukotriene B4 Receptor (LTB4) (AID 2283247). An outline of the steps:
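Membranes from guinea pig spleen incubated 2 h with radioligand and compound; bound counts measured by filtration and scintillation. Screened first at 25 uM in duplicate, then actives titrated to a 50 uM top concentration relative to DMSO.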

The target of experiment [6] is human Adenosine A2a Receptor (AdoRA2a), ADORA2A (gene 135) (UniProt P29274). The experiment in a line: NVS_GPCR_hAdoRA2a: NovaScreen (NVS) G Protein-Coupled Receptor Assay for human Adenosine A2a Receptor (AdoRA2a) (AID 2283256). An outline of the steps: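 HEK293-derived receptor preparation, radioligand displacement, 1.5 h, filtration + scintillation read. Loss of bound signal scored vs DMSO. Single-point 25 uM in duplicate first, then concentration-response for actives.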

Experiment [7] deals with human Serotonin, 5-Hydroxytryptamine Receptor 6 (5HT6), HTR6 (gene 3362) (UniProt P50406). The experiment in a line: NVS_GPCR_h5HT6: NovaScreen (NVS) G Protein-Coupled Receptor Assay for human Serotonin, 5-Hydroxytryptamine Receptor 6 (5HT6) (AID 2283253). An outline of the steps: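 Filter scintillation counting of radioligand displacement from HEK293-expressed 5HT6, 1 hour post-dose, with loss of signal relative to DMSO. Single 25 uM duplicates first, with concentration series for confirmation.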

Experiment [8] concerns the target human Adrenergic, Alpha 2c Receptor (Adra2C), ADRA2C (gene 152) (UniProt P18825). The experiment in a line: NVS_GPCR_hAdra2C: NovaScreen (NVS) G Protein-Coupled Receptor Assay for human Adrenergic, Alpha 2c Receptor (Adra2C) (AID 2283259). An outline of the steps: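 Screened first in duplicate at 25 uM, with actives then run as concentration series. Membranes from Sf9 cells were exposed for 1 h, and displacement of radioligand was counted after filtration, using DMSO as baseline.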

The subject of experiment [9] is rat Monoamine Oxidase, MAO-A, Central (MAOAC), gene 29253. Kind of experiment: NVS_ENZ_rMAOAC: NovaScreen (NVS) Enzymatic Assay for rat Monoamine Oxidase, MAO-A, Central (MAOAC) (AID 2283243).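 Also: potency refers to inhibition seen as signal drop below DMSO baseline.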 The essentials:
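Lysate-based radiometric enzyme assay using rat brain tissue; 1.5 h treatment; 25 uM single-point duplicate screen, concentration-response follow-up; loss of signal versus DMSO.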

In experiment [10] the target is human Serotonin, 5-Hydroxytryptamine Receptor 7 (5HT7), HTR7 (gene 3363) (UniProt P34969). The experiment in a line: NVS_GPCR_h5HT7: NovaScreen (NVS) G Protein-Coupled Receptor Assay for human Serotonin, 5-Hydroxytryptamine Receptor 7 (5HT7) (AID 2283255).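 Also: hits reduce specific radioligand binding relative to DMSO.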 The essentials:
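Filter-bound radioactivity counted after 1 h, with loss of specific radioligand binding fitted against DMSO. Membrane protein came from CHO cells expressing human 5HT7. Chemicals were tested first at 25 uM in duplicate, then in concentration series if active.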

The subject of experiment [11] is guinea pig Muscarinic, Peripheral (Mperiperal) Receptor, Non-selective Binding, gene 100379235. Kind of experiment: NVS_GPCR_gMPeripheral_NonSelective: NovaScreen (NVS) G Protein-Coupled Receptor Assay for guinea pig Muscarinic, Peripheral (Mperiperal) Receptor, Non-selective Binding (AID 2283250). An outline of the steps: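 Screened in duplicate at 25 uM, hits retested in concentration series to 50 uM max, using bladder membrane radioligand displacement from guinea pig. Filtration and scintillation counting 1 h post-dose, fitted relative to DMSO.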

The target in experiment [12] is Type-1 angiotensin II receptor (Homo sapiens) (UniProt P30556). Kind of experiment: NVS_GPCR_hAT1: NovaScreen (NVS) G Protein-Coupled Receptor Assay for human Angiotensin II receptor type 1 (AT1) (AID 2283263). The essentials:
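Hits from a 25 uM duplicate screen (threshold e.g. 30% inhibition) were run in concentration-response with 50 uM top concentration. Displacement of specific radioligand from KAN-TS membrane preparations measured after 3 h by filter scintillation, DMSO as baseline.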

In experiment [13] the test system is bovine Histamine 1 Receptor (H1), gene 281231. The experiment in a line: NVS_GPCR_bH1: NovaScreen (NVS) G Protein-Coupled Receptor Assay for bovine Histamine 1 Receptor (H1) (AID 2283246). The essentials:
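Hits from a 25 uM duplicate primary screen were retested in concentration series (top 50 uM); binding measured as scintillation-counted displacement of radioligand from bovine cerebellar membranes after 1 h, normalised to DMSO.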

The target in experiment [14] is human Adrenergic, Beta 3 Receptor (Adrb3), ADRB3 (gene 155) (UniProt P13945). Kind of experiment: NVS_GPCR_hAdrb3: NovaScreen (NVS) G Protein-Coupled Receptor Assay for human Adrenergic, Beta 3 Receptor (Adrb3) (AID 2283262). An outline of the steps:
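A cell-free filter binding assay read by scintillation counting, with displacement of a specific radioligand measured after 1 hour. The receptor source was SK-N-MC extracts (cells pretreated with isoproterenol and 8-bromo-cAMP). Compounds were first tested at 25 uM in duplicate and then in concentration series.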

Experiment [15] can be described thus: NVS_GPCR_bNPY_NonSelective: NovaScreen (NVS) G Protein-Coupled Receptor Assay for bovine Neuropeptide Y (NPY) Receptor, Non-selective Binding (AID 2283245). The essentials:
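Displacement of radioligand from bovine hippocampal membrane receptors, read by filtration and scintillation counting after 1 hour. Concentration-response to a top of 50 uM followed a 25 uM duplicate primary screen. Loss of signal versus DMSO.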

The target of experiment [16] is human Serotonin, 5-Hydroxytryptamine Receptor 2A (5HT2A), HTR2A (gene 3356) (UniProt P28223). Kind of experiment: NVS_GPCR_h5HT2A: NovaScreen (NVS) G Protein-Coupled Receptor Assay for human Serotonin, 5-Hydroxytryptamine Receptor 2A (5HT2A) (AID 2283249). The essentials: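 Radioligand displacement on human cortex tissue extract, counted by filtration and scintillation 1.5 h post-dosing. Initial single-concentration screen at 25 uM in duplicate, concentration series in follow-up; DMSO as baseline.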

The target of experiment [17] is human Adrenergic, Beta 1 Receptor (Adrb1), ADRB1 (gene 153) (UniProt P08588). Kind of experiment: NVS_GPCR_hAdrb1: NovaScreen (NVS) G Protein-Coupled Receptor Assay for human Adrenergic, Beta 1 Receptor (Adrb1) (AID 2283258). An outline of the steps: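 Membranes/protein extracted from human neuroepithelioma cells, radioligand competition binding read by filtration and scintillation 2 h post-dose. Single 25 uM duplicate screen, then concentration-response follow-up; DMSO as negative control.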

Experiment [18] addresses Beta-2 adrenergic receptor (Homo sapiens) (UniProt P07550). The experiment in a line: NVS_GPCR_hAdrb2: NovaScreen (NVS) G Protein-Coupled Receptor Assay for human Adrenergic, Beta 2 Receptor (Adrb2) (AID 2283261). The essentials: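 Compounds screened in duplicate at 25 uM, then actives in concentration series. Human beta-2 receptor from CHO material, cell-free; radioligand displacement after 1 h measured by filtration and scintillation against DMSO baseline.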

Experiment [19] addresses human Dopamine Receptor D4.4 (DRD4.4), DRD4 (gene 1815) (UniProt P21917). The experiment in a line: NVS_GPCR_hDRD4.4: NovaScreen (NVS) G Protein-Coupled Receptor Assay for human Dopamine Receptor D4.4 (DRD4.4) (AID 2283264). An outline of the steps: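 Filter-binding assay with a tritiated or iodinated ligand, cell-free receptor prepared from CHO, 1 hour. Loss of bound radioactivity versus DMSO; single 25 uM duplicate screen, then concentration-response for actives.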

Sequence of human Serotonin, 5-Hydroxytryptamine Receptor 6 (5HT6), HTR6 (gene 3362) (P50406 whole entry, looked up): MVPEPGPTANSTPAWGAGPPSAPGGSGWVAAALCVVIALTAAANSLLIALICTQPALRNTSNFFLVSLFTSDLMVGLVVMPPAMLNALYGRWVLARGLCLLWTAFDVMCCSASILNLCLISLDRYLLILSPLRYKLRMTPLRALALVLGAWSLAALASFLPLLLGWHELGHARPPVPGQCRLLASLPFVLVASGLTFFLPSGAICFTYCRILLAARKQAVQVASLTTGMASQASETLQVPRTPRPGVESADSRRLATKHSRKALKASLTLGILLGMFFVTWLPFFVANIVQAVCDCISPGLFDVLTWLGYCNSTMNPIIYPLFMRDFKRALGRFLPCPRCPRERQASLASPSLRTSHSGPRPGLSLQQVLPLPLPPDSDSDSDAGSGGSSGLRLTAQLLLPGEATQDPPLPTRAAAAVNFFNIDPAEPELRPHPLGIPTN
Sequence of Type-1 angiotensin II receptor (Homo sapiens) (P30556 whole entry, looked up): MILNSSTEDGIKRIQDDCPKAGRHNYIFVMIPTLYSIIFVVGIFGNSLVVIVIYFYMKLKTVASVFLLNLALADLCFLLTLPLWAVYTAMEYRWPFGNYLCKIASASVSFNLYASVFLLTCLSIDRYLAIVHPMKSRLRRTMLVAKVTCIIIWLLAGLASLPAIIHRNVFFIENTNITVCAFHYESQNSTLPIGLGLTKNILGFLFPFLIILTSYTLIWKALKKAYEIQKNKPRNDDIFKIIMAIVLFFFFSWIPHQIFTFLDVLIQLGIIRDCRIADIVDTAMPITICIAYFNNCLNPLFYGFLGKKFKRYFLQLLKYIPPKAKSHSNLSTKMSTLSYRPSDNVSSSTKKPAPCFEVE
Sequence of human Adrenergic, Alpha 2c Receptor (Adra2C), ADRA2C (gene 152) (P18825 whole entry, looked up): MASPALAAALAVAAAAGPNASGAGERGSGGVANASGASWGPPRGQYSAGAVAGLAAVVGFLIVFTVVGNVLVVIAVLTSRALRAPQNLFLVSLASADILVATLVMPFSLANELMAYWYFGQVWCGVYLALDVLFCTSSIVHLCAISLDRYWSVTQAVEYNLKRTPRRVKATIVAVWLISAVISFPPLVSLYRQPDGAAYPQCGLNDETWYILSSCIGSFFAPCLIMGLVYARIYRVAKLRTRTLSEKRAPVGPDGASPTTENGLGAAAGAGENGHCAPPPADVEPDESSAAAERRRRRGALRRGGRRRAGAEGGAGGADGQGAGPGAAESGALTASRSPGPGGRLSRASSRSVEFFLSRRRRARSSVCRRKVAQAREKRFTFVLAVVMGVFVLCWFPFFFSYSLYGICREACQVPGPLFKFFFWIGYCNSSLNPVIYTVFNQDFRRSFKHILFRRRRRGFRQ
Sequence of guinea pig Opioid, Kappa 1 Receptor (OpiateK), OPRK1 (gene 100135587) (P41144 whole entry, looked up): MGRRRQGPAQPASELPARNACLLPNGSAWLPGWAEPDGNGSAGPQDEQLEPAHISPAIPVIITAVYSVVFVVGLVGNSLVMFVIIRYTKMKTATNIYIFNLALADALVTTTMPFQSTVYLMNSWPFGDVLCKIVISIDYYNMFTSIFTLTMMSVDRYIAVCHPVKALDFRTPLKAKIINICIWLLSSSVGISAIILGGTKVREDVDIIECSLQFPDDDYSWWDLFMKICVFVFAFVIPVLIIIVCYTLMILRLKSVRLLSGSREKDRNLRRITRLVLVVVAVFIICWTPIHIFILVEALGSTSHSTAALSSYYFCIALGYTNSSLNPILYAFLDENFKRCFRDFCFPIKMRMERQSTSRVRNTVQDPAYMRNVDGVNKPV
Sequence of human Adenosine A1 Receptor (AdoRA1), ADORA1 (gene 134) (P30542 whole entry, looked up): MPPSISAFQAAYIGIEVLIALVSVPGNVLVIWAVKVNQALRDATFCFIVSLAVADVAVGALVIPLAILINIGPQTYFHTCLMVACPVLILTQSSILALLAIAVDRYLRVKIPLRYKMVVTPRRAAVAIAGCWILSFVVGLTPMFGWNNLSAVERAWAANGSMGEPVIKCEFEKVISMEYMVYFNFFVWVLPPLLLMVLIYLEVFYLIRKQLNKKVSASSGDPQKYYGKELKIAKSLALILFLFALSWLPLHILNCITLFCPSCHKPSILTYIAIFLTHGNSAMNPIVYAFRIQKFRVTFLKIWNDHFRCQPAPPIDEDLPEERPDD
Sequence of human Serotonin, 5-Hydroxytryptamine Receptor 7 (5HT7), HTR7 (gene 3363) (P34969 whole entry, looked up): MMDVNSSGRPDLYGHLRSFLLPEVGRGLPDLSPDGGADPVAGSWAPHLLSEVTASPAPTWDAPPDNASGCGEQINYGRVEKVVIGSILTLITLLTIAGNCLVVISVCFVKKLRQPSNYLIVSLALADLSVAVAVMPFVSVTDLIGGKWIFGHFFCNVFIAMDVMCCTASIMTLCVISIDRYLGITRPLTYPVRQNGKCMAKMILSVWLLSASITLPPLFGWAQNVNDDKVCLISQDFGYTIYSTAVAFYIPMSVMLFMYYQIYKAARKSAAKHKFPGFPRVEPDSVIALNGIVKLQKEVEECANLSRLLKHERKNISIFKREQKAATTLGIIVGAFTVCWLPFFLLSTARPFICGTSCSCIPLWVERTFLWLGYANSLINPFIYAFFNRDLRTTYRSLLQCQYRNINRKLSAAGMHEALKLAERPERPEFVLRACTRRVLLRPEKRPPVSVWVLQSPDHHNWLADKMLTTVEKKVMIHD
Sequence of human Adrenergic, Alpha 2A Receptor (Adra2A), ADRA2A (gene 150) (P08913 whole entry, looked up): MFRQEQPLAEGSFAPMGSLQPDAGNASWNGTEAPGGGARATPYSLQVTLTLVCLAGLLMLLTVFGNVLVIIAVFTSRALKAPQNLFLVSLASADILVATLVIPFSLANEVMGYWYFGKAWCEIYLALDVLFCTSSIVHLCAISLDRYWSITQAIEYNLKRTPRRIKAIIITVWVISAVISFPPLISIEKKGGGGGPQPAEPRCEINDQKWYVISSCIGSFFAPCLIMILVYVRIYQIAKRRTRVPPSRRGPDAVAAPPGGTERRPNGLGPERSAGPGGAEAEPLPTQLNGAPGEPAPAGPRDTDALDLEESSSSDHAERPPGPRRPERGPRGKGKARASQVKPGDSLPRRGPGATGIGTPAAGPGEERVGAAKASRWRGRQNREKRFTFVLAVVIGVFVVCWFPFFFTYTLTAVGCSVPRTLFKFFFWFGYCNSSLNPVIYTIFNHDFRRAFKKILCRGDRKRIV
Sequence of human Adrenergic, Beta 3 Receptor (Adrb3), ADRB3 (gene 155) (P13945 whole entry, looked up): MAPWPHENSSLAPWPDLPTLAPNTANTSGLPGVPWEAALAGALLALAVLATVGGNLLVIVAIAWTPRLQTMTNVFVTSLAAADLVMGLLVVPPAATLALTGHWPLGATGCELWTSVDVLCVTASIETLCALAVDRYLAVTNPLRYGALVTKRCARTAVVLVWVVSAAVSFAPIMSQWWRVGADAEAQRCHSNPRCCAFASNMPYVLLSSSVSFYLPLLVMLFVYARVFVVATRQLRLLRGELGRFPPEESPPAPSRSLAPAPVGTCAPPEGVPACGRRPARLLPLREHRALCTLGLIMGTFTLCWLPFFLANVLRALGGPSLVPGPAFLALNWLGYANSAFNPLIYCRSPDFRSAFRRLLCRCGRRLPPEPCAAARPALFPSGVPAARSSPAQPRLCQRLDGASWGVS
Sequence of human Adrenergic, Beta 1 Receptor (Adrb1), ADRB1 (gene 153) (P08588 whole entry, looked up): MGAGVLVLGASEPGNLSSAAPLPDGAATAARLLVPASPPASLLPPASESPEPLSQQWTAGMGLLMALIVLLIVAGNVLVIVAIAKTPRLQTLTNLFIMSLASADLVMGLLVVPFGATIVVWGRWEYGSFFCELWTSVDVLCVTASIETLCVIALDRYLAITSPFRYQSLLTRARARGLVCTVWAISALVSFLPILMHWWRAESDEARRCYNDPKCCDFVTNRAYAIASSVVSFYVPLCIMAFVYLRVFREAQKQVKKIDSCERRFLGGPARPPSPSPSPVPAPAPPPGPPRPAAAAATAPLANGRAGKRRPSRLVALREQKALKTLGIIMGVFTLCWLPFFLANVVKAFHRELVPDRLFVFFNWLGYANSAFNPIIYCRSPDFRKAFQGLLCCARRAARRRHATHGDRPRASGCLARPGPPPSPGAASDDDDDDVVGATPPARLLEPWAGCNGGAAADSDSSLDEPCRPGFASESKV
Sequence of human Adenosine A2a Receptor (AdoRA2a), ADORA2A (gene 135) (P29274 whole entry, looked up): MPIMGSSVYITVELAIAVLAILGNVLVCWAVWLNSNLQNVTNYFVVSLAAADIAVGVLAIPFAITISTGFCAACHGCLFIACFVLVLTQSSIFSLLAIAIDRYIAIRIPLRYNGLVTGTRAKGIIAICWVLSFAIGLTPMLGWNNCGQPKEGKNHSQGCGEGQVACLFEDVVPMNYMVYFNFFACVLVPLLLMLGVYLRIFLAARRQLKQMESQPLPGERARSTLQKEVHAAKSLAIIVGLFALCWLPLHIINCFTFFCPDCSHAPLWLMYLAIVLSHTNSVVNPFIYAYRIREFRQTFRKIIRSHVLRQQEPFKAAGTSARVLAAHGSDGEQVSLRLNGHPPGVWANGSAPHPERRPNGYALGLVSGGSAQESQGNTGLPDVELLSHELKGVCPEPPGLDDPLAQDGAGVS
Sequence of human Serotonin, 5-Hydroxytryptamine Receptor 2A (5HT2A), HTR2A (gene 3356) (P28223 whole entry, looked up): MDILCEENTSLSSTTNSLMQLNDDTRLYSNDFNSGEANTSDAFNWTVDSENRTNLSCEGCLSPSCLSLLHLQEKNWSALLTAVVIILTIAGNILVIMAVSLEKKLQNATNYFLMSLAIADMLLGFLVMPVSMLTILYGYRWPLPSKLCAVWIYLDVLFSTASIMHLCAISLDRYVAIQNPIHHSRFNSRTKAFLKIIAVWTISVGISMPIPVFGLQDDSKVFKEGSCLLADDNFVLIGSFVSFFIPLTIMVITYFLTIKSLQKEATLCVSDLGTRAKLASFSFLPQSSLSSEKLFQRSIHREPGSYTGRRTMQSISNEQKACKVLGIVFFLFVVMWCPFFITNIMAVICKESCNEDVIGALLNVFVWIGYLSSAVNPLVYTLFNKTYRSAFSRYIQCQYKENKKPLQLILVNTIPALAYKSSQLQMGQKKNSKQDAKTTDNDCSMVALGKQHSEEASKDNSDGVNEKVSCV

In the case of `COc1ccc(C(=CC(=O)N2CCOCC2)c2ccc(Cl)cc2)cc1OC`, in experiment [1], the call was inactive. In addition, the AC50 in [2] was 14.2 µM (active).

As to `CCOP(=S)(OCC)Oc1ccc2c(C)c(Cl)c(=O)oc2c1`, the outcome in [3] was inactive.

Take `CCCOCC(=Nc1ccc(Cl)cc1C(F)(F)F)n1ccnc1`: the molecule was classed as inactive in [4] and in experiment [1].

Regarding `O=C(O)c1cc(Oc2ccc(C(F)(F)F)cc2Cl)ccc1[N+](=O)[O-]`, the molecule was classed as inactive in experiment [5]. The AC50 in experiment [6] is 7.71 µM (active).

Regarding `CC(C)N(C(=O)SCC(Cl)=C(Cl)Cl)C(C)C`, the call in experiment [7] was inactive.

Take `CCc1cnc(C2=NC(C)(C(C)C)C(=O)N2)c(C(=O)O)c1` (stereo not given): the molecule was classed as inactive in [8].

Consider `C#CCC1=C(C)C(OC(=O)C2C(C=C(C)C)C2(C)C)CC1=O` (stereo not given), for which the molecule was called inactive in experiment [2].

In the case of `C[Si](Cn1cncn1)(c1ccc(F)cc1)c1ccc(F)cc1`, the AC50 was 34 µM (active) in experiment [9], 25 µM (active) in experiment [1] and 16.6 µM (active) in experiment [10].

In the case of `CCOP(=O)(NC(C)C)Oc1ccc(SC)c(C)c1` (stereo not given), the concentration at half-maximal activity (AC50) in [1] is 16.3 µM (active).

For the molecule `Cc1ccn2nc(S(=O)(=O)Nc3c(F)cccc3F)nc2n1`, in experiment [11], the result was inactive.

For the molecule `CC(C)[C@H](C(=O)O[C@H](C#N)c1cccc(Oc2ccccc2)c1)c1ccc(Cl)cc1`, the AC50 in [10] was 6.87 µM (active).

`CCc1cccc(C)c1N(C(=O)CCl)C(C)COC` (stereo not given): in [9], the molecule was called inactive. Also, in experiment [1], the AC50 is 16.2 µM (active).

Regarding `CCCOc1nn(C(=O)NS(=O)(=O)c2ccccc2C(=O)OC)c(=O)n1C`, in [12], the molecule was classed as inactive.

Turning to `CC(=NC#N)N(C)Cc1ccc(Cl)nc1`, the AC50 in experiment [9] was 13.3 µM (active).

For the molecule `CCOP(=O)(SC(C)CC)N1CCSC1=O` (stereo not given), the result in experiment [13] and in [14] was inactive.

For `Nc1c(Cl)cc([N+](=O)[O-])cc1Cl`, the AC50 in experiment [9] was 15.6 µM (active).

As to `CCOP(=O)(OCC)Oc1cc(C)nc(C(C)C)n1`, the molecule was classed as inactive in experiment [12].

Take `CC1(C(=O)Nc2ccc(O)c(Cl)c2Cl)CCCCC1`: the result in [9] was inactive.

As to `CCCSP(=O)(OCC)Oc1ccc(Br)cc1Cl` (stereo not given), the molecule was called inactive in experiment [12].

With `CN(C)C(=O)Nc1cccc(C(F)(F)F)c1`, in experiment [9], the AC50 was 29.7 µM (active). Further, in experiment [13], the result was inactive.

For the molecule `C[N+]1(C)CCCCC1`, the outcome in [8] was inactive.

In the case of `CC[C@H](C)[C@H]1O[C@]2(C=C[C@@H]1C)C[C@@H]1C[C@@H](C/C=C(\C)[C@@H](O[C@H]3C[C@H](OC)[C@@H](O[C@H]4C[C@H](OC)[C@@H](NC)[C@H](C)O4)[C@H](C)O3)[C@@H](C)/C=C/C=C3\CO[C@@H]4[C@H](O)C(C)=C[C@@H](C(=O)O1)[C@]34O)O2`, in experiment [9], the outcome was inactive. For the same molecule, the concentration at half-maximal activity (AC50) in experiment [15] is 20.6 µM (active); in experiment [16] it was 26.9 µM (active); in experiment [1], 25 µM (active); in experiment [7], 13.9 µM (active); in experiment [10], 4.29 µM (active); in experiment [3], 26.8 µM (active). Further, the AC50 in experiment [17] is 9.83 µM (active); in [8], 10.7 µM (active); in experiment [18], 18.1 µM (active); in [12] it was 17 µM (active); in experiment [19], 16.2 µM (active).

In the case of `FC(F)C(F)(F)OCC(Cn1cncn1)c1ccc(Cl)cc1Cl` (stereo not given), the result in experiment [1] was inactive. In addition, the AC50 in experiment [2] was 25 µM (active).

In the case of `C=C(C)[C@H]1Cc2c(ccc3c2O[C@@H]2COc4cc(OC)c(OC)cc4[C@@H]2C3=O)O1`, the AC50 in experiment [7] is 1.13 µM (active).

As to `CC(C)=CC1C(C(=O)OCN2C(=O)C3=C(CCCC3)C2=O)C1(C)C` (stereo not given), the result in experiment [10] was inactive.
